Measurements published in the supplement of paper PMC10849652.
Of roughly 8,800 targets only a part is listed; those with a hit were picked by preference. About 0.5% of all pairs of compound and target were hits. A number with no mark means an inactive call.

Tests used:
Assay in all cases: log2 fold change, soluble protein after heating vs DMSO (PISA); higher = thermal stabilisation; K562 lysate, 10 uM; active = over 0.2 and 3.5 SD of the protein, either way, in both replicates (recomputed)
vemurafenib = compound: CCCS(=O)(=O)Nc1ccc(F)c(C(=O)c2c[nH]c3ncc(-c4ccc(Cl)cc4)cc23)c1F [vemurafenib]
How it was run: (§1)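 K562 pellets were dounce-homogenised in PBS pH 7.4 containing 1 mM MgCl2, and the crude extract, at 1 mg/mL protein, was exposed to 10 μM compound for 30 min. Aliquots were heated for 3 min across 48°C-58°C, pooled, brought to 0.5% NP-40 at 4°C and spun at 21,000xg for 90 min, with the supernatant taken as soluble protein. TMTpro 16plex LC-MS/MS with equalised channel sums quantified that protein. Values are log-two fold changes in thermal stability relative to solvent controls, taken from duplicates.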

[1] = compound: CCCS(=O)(=O)Nc1ccc(F)c(C(=O)c2c[nH]c3ncc(Cl)cc23)c1F
How it was run: as §1

barasertib = compound: CCN(CCCOc1ccc2c(Nc3cc(CC(=O)Nc4cccc(F)c4)[nH]n3)ncnc2c1)CCOP(=O)(O)O [barasertib]
How it was run: as §1

[2] = compound: CC[C@@H]1C(=O)N(C)c2cnc(Nc3ccc(C(=O)NC4CCN(C)CC4)cc3OC)nc2N1C1CCCC1
How it was run: as §1

volasertib = compound: CC[C@@H]1C(=O)N(C)c2cnc(Nc3ccc(C(=O)N[C@H]4CC[C@H](N5CCN(CC6CC6)CC5)CC4)cc3OC)nc2N1C(C)C [volasertib]
How it was run: as §1

[3] = compound: CCn1c(C(=O)N(C2CC2)C2CC2)cc2c3c(ncn3C)c(Nc3cc(C)n(C)n3)nc21
How it was run: as §1

[4] = compound: CCn1cc(-c2ccnc3[nH]c(-c4cccc(CN(C)C)c4)cc23)c(-c2ccc(NC(=O)N(C)C)cc2)n1
How it was run: as §1

[5] = compound: CN1CCC(CNc2ccc3ncc(-c4cccc(OC(F)(F)F)c4)n3n2)CC1
How it was run: as §1

saracatinib = compound: CN1CCN(CCOc2cc(OC3CCOCC3)c3c(Nc4c(Cl)ccc5c4OCO5)ncnc3c2)CC1 [saracatinib]
How it was run: as §1

sotrastaurin = compound: CN1CCN(c2nc(C3=C(c4c[nH]c5ccccc45)C(=O)NC3=O)c3ccccc3n2)CC1 [sotrastaurin]
How it was run: as §1

Sequence of UniProt P27361 (P27361 whole entry, looked up): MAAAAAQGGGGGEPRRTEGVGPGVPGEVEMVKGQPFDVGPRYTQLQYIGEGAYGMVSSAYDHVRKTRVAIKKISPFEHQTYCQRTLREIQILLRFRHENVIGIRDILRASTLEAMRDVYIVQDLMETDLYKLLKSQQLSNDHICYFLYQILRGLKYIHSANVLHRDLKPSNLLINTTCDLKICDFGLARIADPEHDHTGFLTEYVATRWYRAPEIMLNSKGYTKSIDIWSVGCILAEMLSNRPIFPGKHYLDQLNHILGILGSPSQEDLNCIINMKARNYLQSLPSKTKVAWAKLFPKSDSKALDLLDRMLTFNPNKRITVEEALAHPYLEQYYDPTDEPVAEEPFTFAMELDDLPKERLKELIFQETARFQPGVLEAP
Sequence of UniProt P49916 (P49916 whole entry, looked up): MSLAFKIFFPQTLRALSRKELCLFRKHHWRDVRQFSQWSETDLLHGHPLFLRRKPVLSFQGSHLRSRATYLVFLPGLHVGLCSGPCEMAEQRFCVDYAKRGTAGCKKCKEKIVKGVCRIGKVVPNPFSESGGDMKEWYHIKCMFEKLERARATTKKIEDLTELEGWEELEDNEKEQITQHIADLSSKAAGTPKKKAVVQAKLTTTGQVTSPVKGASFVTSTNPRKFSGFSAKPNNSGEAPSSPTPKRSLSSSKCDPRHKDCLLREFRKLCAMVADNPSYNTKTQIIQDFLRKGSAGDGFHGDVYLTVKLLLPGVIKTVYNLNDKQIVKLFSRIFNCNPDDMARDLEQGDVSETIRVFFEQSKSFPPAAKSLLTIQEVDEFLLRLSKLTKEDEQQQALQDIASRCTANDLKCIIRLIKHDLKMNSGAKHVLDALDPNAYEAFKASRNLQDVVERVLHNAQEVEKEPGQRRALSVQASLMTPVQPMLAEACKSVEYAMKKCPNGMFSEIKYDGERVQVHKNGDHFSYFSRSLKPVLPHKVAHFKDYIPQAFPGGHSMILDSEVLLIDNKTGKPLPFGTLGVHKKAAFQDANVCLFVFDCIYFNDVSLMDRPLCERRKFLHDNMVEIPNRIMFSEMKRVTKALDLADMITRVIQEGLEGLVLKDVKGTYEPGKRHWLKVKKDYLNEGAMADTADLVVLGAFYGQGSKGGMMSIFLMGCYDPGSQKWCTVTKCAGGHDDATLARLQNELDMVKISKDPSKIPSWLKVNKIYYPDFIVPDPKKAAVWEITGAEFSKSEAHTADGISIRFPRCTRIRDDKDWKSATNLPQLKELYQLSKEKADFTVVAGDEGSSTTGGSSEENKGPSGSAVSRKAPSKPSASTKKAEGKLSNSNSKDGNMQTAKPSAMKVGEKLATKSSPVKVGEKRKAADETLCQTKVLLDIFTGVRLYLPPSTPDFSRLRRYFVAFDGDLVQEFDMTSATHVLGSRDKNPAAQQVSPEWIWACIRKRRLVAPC
Sequence of UniProt P07948 (P07948 whole entry, looked up): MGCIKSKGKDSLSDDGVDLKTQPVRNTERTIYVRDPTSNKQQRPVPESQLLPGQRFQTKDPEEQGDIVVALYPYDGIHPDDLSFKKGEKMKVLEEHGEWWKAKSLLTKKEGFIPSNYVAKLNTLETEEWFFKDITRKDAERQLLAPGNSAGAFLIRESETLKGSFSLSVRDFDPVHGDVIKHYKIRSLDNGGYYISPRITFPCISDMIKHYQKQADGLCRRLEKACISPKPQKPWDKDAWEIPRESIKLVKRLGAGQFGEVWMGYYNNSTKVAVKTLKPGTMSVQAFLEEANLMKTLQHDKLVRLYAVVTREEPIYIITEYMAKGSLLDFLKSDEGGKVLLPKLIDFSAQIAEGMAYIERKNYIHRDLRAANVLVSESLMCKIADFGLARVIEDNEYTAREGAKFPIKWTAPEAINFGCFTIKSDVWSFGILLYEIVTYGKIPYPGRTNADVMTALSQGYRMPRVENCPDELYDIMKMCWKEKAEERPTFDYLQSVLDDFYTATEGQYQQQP
Sequence of UniProt P14174 (P14174 whole entry, looked up): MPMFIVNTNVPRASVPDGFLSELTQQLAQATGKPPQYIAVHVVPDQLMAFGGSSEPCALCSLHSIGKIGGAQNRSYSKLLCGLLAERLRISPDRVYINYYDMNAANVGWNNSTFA
Sequence of UniProt Q7Z3U7 (Q7Z3U7 whole entry, looked up): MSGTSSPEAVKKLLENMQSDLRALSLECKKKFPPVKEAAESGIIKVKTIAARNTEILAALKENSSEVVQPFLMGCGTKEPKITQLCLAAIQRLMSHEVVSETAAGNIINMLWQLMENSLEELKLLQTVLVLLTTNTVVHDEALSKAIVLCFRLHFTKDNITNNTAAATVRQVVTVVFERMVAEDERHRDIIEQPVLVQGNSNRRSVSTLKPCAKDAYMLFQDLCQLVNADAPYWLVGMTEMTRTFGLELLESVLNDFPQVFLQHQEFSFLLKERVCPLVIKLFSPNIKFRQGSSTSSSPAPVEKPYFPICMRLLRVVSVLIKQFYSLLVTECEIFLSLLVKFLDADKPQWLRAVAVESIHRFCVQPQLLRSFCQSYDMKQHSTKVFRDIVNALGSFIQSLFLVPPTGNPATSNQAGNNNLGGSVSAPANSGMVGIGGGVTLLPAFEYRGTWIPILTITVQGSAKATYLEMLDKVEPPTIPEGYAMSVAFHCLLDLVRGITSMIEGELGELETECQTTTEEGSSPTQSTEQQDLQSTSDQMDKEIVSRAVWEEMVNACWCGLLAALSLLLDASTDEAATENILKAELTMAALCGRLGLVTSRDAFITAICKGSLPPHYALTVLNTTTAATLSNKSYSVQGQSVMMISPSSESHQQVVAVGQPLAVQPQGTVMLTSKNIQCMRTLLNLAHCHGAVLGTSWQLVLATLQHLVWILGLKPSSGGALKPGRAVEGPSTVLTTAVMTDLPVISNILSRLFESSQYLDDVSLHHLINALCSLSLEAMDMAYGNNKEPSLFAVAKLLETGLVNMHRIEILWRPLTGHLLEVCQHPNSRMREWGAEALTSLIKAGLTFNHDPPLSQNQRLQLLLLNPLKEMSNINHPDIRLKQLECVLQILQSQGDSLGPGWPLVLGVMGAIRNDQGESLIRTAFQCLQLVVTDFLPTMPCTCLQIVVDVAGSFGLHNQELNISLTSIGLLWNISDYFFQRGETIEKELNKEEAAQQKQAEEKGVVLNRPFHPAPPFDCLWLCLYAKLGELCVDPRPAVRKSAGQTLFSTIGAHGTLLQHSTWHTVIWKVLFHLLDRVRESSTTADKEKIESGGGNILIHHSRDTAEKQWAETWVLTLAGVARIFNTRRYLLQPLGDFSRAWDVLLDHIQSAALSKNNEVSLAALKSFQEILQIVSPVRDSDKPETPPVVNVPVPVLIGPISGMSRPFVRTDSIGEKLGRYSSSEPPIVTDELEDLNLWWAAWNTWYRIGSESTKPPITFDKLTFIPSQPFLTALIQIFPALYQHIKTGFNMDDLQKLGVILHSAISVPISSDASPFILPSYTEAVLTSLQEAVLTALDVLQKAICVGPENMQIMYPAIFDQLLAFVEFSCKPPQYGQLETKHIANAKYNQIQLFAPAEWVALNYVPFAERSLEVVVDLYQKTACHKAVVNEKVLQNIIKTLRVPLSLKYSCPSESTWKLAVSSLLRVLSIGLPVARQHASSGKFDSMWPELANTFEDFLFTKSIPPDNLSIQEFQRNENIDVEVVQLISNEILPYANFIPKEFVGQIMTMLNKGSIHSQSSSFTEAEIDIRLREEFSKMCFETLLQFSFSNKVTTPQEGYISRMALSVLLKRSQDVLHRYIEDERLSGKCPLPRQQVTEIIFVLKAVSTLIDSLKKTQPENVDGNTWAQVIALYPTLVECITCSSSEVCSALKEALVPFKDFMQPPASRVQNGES
Sequence of UniProt Q9BTT4 (Q9BTT4 whole entry, looked up): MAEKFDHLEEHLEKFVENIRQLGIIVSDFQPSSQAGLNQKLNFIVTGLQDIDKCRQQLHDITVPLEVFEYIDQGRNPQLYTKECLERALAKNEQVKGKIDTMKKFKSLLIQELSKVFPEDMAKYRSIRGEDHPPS
Sequence of UniProt P28838 (P28838 whole entry, looked up): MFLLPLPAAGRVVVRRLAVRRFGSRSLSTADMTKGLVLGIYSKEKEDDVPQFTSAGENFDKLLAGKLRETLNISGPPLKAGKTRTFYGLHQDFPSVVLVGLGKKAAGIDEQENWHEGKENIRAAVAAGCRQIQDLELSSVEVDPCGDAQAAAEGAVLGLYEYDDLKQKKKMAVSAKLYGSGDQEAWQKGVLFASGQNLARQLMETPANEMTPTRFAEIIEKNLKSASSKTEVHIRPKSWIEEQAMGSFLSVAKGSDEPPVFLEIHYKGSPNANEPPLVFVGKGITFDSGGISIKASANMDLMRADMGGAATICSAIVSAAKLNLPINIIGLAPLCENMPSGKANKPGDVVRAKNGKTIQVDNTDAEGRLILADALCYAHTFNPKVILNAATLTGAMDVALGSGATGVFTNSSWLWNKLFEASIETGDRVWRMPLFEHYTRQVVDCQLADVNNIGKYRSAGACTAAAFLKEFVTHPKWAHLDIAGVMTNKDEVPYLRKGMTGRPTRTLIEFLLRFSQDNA
Sequence of UniProt Q8NE86 (Q8NE86 whole entry, looked up): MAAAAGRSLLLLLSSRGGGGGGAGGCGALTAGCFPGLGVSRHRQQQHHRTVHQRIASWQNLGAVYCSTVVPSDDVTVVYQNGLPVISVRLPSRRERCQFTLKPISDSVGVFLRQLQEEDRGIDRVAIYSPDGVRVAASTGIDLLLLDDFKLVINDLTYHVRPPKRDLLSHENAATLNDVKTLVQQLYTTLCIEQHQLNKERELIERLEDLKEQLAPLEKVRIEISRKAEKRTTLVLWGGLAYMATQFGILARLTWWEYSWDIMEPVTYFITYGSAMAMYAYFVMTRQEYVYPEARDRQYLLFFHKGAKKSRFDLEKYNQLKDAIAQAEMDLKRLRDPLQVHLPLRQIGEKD
Sequence of UniProt Q9HD34 (Q9HD34 whole entry, looked up): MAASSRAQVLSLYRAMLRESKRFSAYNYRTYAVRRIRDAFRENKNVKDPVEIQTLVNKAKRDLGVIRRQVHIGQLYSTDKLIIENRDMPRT
Sequence of UniProt O95777 (O95777 whole entry, looked up): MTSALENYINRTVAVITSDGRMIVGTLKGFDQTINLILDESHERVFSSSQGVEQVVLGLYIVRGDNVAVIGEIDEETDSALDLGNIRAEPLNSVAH

Target | log2 fold change (vemurafenib) | log2 fold change [1] | log2 fold change (barasertib) | log2 fold change [2] | log2 fold change (volasertib) | log2 fold change [3] | log2 fold change [4] | log2 fold change [5] | log2 fold change (saracatinib) | log2 fold change (sotrastaurin)
LYSMD3 (UniProt Q7Z3D4) | 0.025 | -0.05 | -0.003 | 0.074 | 0.056 | -0.013 | -0.094 | 0.235 | 0.056 | 0.002
LIG4 (UniProt P49917) | 0.041 | -0.034 | -0.04 | -0.087 | -0.182 | -0.027 | -0.105 | 0.018 | 0.027 | 0.048
LAP3 (UniProt P28838) | 0.107 | 0.024 | -0.002 | 0.195 | 0.054 | -0.095 | -0.495 (active) | 0.36 (active) | 0.082 | 0.042
MAPK14 isoform 2 (UniProt Q16539) | 0.189 | 0.046 | 0.079 | -0.076 | -0.078 | 0.003 | 0.303 | -0.101 | 0.192 | -0.029
LYN (UniProt P07948) | 0.285 | 0.05 | 0.258 | -0.067 | -0.134 | 0.004 | -0.012 | 0.233 | 0.605 | -0.045
LTN1 isoform 3 (UniProt O94822) | 0.005 | 0.022 | 0.034 | -0.06 | -0.041 | -0.004 | 0.035 | -0.106 | 0.04 | 0.03
MORF4L1 isoform 2 (UniProt Q9UBU8) | 0.034 | -0.017 | 0.007 | 0.016 | 0 | -0.005 | -0.036 | 0.131 | 0.038 | 0.019
MBD2 (UniProt Q9UBB5) | -0.014 | 0.016 | -0.009 | 0.059 | -0.021 | 0.073 | -0.005 | -0.007 | -0.036 | -0.089
MON2 isoform 5 (UniProt Q7Z3U7) | -0.015 | 0.025 | 0.008 | -0.029 | -0.04 | 0.019 | -0.07 | 0.062 | -0.006 | -0.003
MAPK9 (UniProt P45984) | -0.016 | -0.002 | -0.025 | -0.063 | 0.006 | -0.007 | 0.084 | -0.15 | 0.002 | -0.031
KIF15 (UniProt Q9NS87) | -0.01 | 0.045 | 0.016 | -0.018 | -0.053 | 0.036 | 0.006 | -0.036 | 0.019 | 0
MGAT5 (UniProt Q09328) | -0.254 | -0.07 | 0.062 | -0.08 | -0.065 | 0.021 | 0.094 | -0.138 | -0.036 | 0.002
LUC7L (UniProt Q9NQ29) | 0.019 | -0.014 | 0.024 | -0.072 | 0.028 | -0.004 | 0.172 | -0.008 | -0.013 | -0.068
MMS19 isoform 8 (UniProt Q96T76) | 0.064 | 0.006 | 0.029 | -0.061 | -0.114 | 0.002 | -0.005 | -0.051 | 0 | 0.026
LSM8 (UniProt O95777) | -0.054 | 0.018 | 0.355 | -0.019 | 0.027 | 0 | -0.058 | 0.052 | -0.005 | -0.017
MCCC1 (UniProt Q96RQ3) | 0.065 | 0.009 | 0.015 | 0.005 | -0.034 | -0.025 | 0.139 | -0.059 | 0.028 | 0.054

Target | log2 fold change (vemurafenib) | log2 fold change [1] | log2 fold change (barasertib) | log2 fold change [2] | log2 fold change (volasertib) | log2 fold change [3] | log2 fold change [4] | log2 fold change [5] | log2 fold change (saracatinib) | log2 fold change (sotrastaurin)
MAPKAPK5 (UniProt Q8IW41) | -0.111 | -0.11 | -0.013 | -0.009 | -0.052 | 0.031 | 0.017 | -0.02 | -0.009 | -0.068
MAPK3 (UniProt P27361) | 0.013 | -0.024 | -0.026 | 0.01 | -0.011 | -0.031 | 0 | 0.026 | 0 | -0.017
LLGL1 (UniProt Q15334) | 0.06 | -0.052 | -0.014 | -0.057 | 0.02 | -0.038 | 0.033 | -0.008 | -0.097 | 0.168
MED10 (UniProt Q9BTT4) | 0.037 | 0 | 0.08 | 0.133 | 0.066 | -0.009 | 0.107 | -0.059 | 0.077 | -0.015
MLXIP (UniProt Q9HAP2) | 0.004 | 0.013 | 0.019 | -0.032 | -0.041 | 0.028 | -0.045 | 0.093 | 0 | 0.008
LIMK2 isoform 3 (UniProt P53671) | 0.031 | 0.046 | -0.062 | -0.173 | -0.002 | -0.046 | 0.963 (active) | 0.023 | -0.017 | -0.05
LAMP1 (UniProt P11279) | -0.009 | 0.02 | 0.001 | 0.059 | 0.056 | -0.097 | -0.508 (active) | 0.24 | 0.018 | 0.022
KIF4B (UniProt Q2VIQ3) | -0.026 | 0.047 | -0.015 | -0.102 | -0.003 | 0.009 | 0.007 | -0.073 | -0.002 | -0.01
LRCH3 (UniProt Q96II8) | -0.009 | -0.01 | 0.03 | -0.051 | -0.058 | -0.022 | 0.022 | -0.031 | 0.004 | -0.047
MAST4 (UniProt O15021) | -0.085 | -0.049 | 0.051 | -0.126 | -0.017 | 0.121 | -0.204 | 0.059 | -0.001 | -0.015
MCU (UniProt Q8NE86) | 0.011 | 0.017 | 0.077 | -0.085 | -0.033 | -0.049 | -0.062 | -0.099 | 0.04 | 0.017
MIF (UniProt P14174) | 0.025 | -0.047 | -0.02 | 0 | -0.025 | 0.021 | -0.274 | 0.084 | 0.002 | 0.002
KIF11 (UniProt P52732) | -0.027 | 0.003 | 0.023 | -0.011 | -0.024 | 0.025 | -0.055 | 0.018 | 0.023 | 0.026
LIG3 (UniProt P49916) | -0.029 | -0.003 | 0.019 | -0.127 | -0.028 | 0.031 | -0.033 | -0.011 | 0.018 | 0.009
KSR1 (UniProt Q8IVT5) | 0.021 | 0.049 | -0.022 | -0.009 | 0.016 | 0.009 | 0.187 | -0.056 | -0.003 | -0.065
LYRM4 (UniProt Q9HD34) | 0.026 | 0.015 | -0.04 | -0.051 | 0.021 | 0.03 | 0.715 (active) | -0.035 | 0.007 | -0.05
